In PubChem BioAssay (Tox21):
Where “and” joins values, the source holds several entries; their conditions need not be identical. Identical values can stand only once. Results filed as inconclusive are left out. Calls of active or inactive are those of the source. Unless noted, the call rests on the fitted dose curve; in most records, active means well fitted curve in the direction sought with a large enough effect in the repeat runs; inconclusive means weak or mixed curves; inactive means no such curve, though single readings can be large; an effect the other way counts as inactive or inconclusive.

Tests used:
[1] = qHTS assay to identify aromatase inhibitors - cell viability counter screen (AID 743084);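 further: cells stimulated with testosterone during compound exposure; nearly all actives have a fitted effect of over 55% in size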; further: potency means the concentration at half of the fitted maximal effect
[2] = target: Aryl hydrocarbon receptor (Homo sapiens) (UniProt P35869); experiment: qHTS assay to identify small molecule that activate the aryl hydrocarbon receptor (AhR) signaling pathway (AID 743085); further: nearly all actives have a fitted effect of over 15% in size; further: potency means the concentration at half of the fitted maximal effect;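 on activation: HG2L7.5c1 human HepG2 liver cells with stably integrated DRE-driven firefly reporter; series mostly up to about 70 µM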
Procedure, shortened: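 A multiplexed format paired cell viability (CellTiter-Fluor fluorescence) with AhR-dependent luciferase output (ONE-Glo luminescence) in the same wells of HepG2 DRE-luc cells after 24 h compound exposure at 37C.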

[3] = qHTS assay to identify small molecule that activate the aryl hydrocarbon receptor (AhR) signaling pathway - cell viability counter screen (AID 743086); further: nearly all actives have a fitted effect of over 45% in size; further: potency means the concentration at half of the fitted maximal effect
Procedure, shortened: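 HepG2-AhR-luc (HG2L7.5c1) cells, 4000/well, were preincubated 5 h at 37C, exposed to compound in qHTS format for 24 hr at 37C, then given CellTiter-Fluor for 30 min; viability was read as fluorescence in the reporter wells.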

[4] = qHTS assay to identify small molecule antagonists of the peroxisome proliferator-activated receptor gamma (PPARg) signaling pathway - cell viability counter screen (AID 743194); further: nearly all actives have a fitted effect of over 55% in size; further: potency means the concentration at half of the fitted maximal effect
Procedure, shortened: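 PPARg-UAS-bla HEK293H cells were plated, rested 5 h at 37 C, then treated with compounds plus rosiglitazone (50 nM final) for 17 h at 37 C; viability was then read by CellTiter-Glo luminescence after 30 min at room temperature.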

[5] = qHTS assay for small molecule agonists of the antioxidant response element (ARE) signaling pathway - cell viability counter screen (AID 743203; calls by dose curve; further: nearly all actives have a fitted effect of over 55% in size; further: potency means the concentration at half of the fitted maximal effect)
Procedure, shortened: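 Luminescence read-out (CellTiter-Glo, 30 min at room temperature) measured cell viability in the same wells as the ARE beta-lactamase reporter. HepG2 ARE-bla cells were treated with compounds for 16 hrs at 37C/5% CO2.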

[6] = qHTS assay for small molecule activators of the heat shock response signaling pathway - cell viability counter screen (AID 743209); further: nearly all actives have a fitted effect of over 50% in size; further: potency means the concentration at half of the fitted maximal effect
Procedure, shortened: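 HSE-bla HeLa; 1500 cells/well; overnight 37 C, 5% CO2; compound 5 h 37 C; LiveBLAzer B/G substrate 2.5 h RT; CellTiter-Glo 30 min RT; luminescence.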

[7] = qHTS assay to identify small molecule agonists of the peroxisome proliferator-activated receptor delta (PPARd) signaling pathway - cell viability counter screen (AID 743211); further: nearly all actives have a fitted effect of over 55% in size; further: potency means the concentration at half of the fitted maximal effect
Procedure, shortened: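 Tox21 library compounds, delivered in DMSO, were incubated 17 h with PPARd-bla HEK293H cells; cytotoxicity was taken from CellTiter-Glo luminescence read 30 min after reagent addition.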

[8] = qHTS assay to identify small molecule antagonists of the peroxisome proliferator-activated receptor delta (PPARd) signaling pathway - cell viability counter screen (AID 743213); further: nearly all actives have a fitted effect of over 50% in size; further: potency means the concentration at half of the fitted maximal effect
Procedure, shortened: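 Cytotoxicity counter screen: CellTiter-Glo luminescence read 30 min after addition, in the same wells as the reporter assay. There, PPARd UAS-bla HEK293H cells (3000/well) were treated 17 h at 37 C with compound and 300 nM L165041.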

[9] = qHTS assay to identify small molecule agonists of the farnesoid-X-receptor (FXR) signaling pathway - cell viability counter screen (AID 743218); further: nearly all actives have a fitted effect of over 45% in size; further: potency means the concentration at half of the fitted maximal effect
Procedure, shortened: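 Luminescence from CellTiter-Glo, read after 30 min at RT, reports viability of GeneBLAzer FXR-UAS-bla HEK 293T cells treated 16 h with compounds in the wells used for the beta-lactamase reporter.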

[10] = qHTS assay to identify small molecule antagonists of the farnesoid-X-receptor (FXR) signaling pathway - cell viability counter screen (AID 743221; active means well fitted cell-killing curve with a large enough effect in the repeat runs, not every such curve was filed as active; further: nearly all actives have a fitted effect of over 50% in size; further: potency means the concentration at half of the fitted maximal effect)
Procedure, shortened: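 Cytotoxicity is taken from ATP luminescence (CellTiter-Glo, 30 min, room temperature) in FXR-bla HEK 293T cells previously incubated 16 h at 37 C with compound and chenodeoxycholic acid at 50 uM final.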

[11] = qHTS assay for small molecule agonists of the antioxidant response element (ARE) signaling pathway (AID 743202; active means well fitted activation curve with a large enough effect in the signal ratio in the repeat runs, not every such curve was filed as active; the % refers to the signal ratio; further: potency means the concentration at half of the fitted maximal effect)
Procedure, shortened: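 Following a 16 h, 37 C exposure of reporter HepG2 cells (ARE-driven beta-lactamase, 2,000 cells/well) to compounds, FRET substrate was applied for 2 h at room temperature and fluorescence intensity recorded.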

[12] = target: Vitamin D3 receptor (Homo sapiens) (UniProt P11473); experiment: qHTS assay to identify small molecule antagonists of the vitamin D receptor (VDR) signaling pathway (AID 743223; active means well fitted inhibition curve with a large enough effect in the signal ratio in the repeat runs, not every such curve was filed as active; the % refers to the signal ratio)
Procedure, shortened: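 Quantitative HTS in VDR-bla reporter cells stimulated with 1alpha,25-dihydroxyvitamin D3, 3 nM final. Compound exposure 16 h, 37C, 5% CO2. Read-out: beta-lactamase FRET substrate fluorescence, 2 h RT.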

[13] = target: Peroxisome proliferator-activated receptor gamma (Homo sapiens) (UniProt P37231); experiment: qHTS assay to identify small molecule agonists of the peroxisome proliferator-activated receptor gamma (PPARg) signaling pathway (AID 743094; active means well fitted activation curve with a large enough effect in the signal ratio in the repeat runs, not every such curve was filed as active; the % refers to the signal ratio)
Procedure, shortened: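 HEK293H PPARg-bla cells, 5 h settle at 37C/5% CO2; compound (DMSO) 17 h, 37C; B/G FRET substrate 1 h RT; fluorescence intensity read-out. qHTS format.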

[14] = target: Peroxisome proliferator-activated receptor delta (Homo sapiens) (UniProt Q03181); experiment: qHTS assay to identify small molecule agonists of the peroxisome proliferator-activated receptor delta (PPARd) signaling pathway (AID 743212; calls by dose curve)
Procedure, shortened: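 Beta-lactamase reporter read by fluorescence (LiveBLAzer B/G FRET, 2 h, room temperature). Test agents, in DMSO, incubated at 37 C with PPARd-bla HEK293H cells.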

[15] = target: Peroxisome proliferator-activated receptor delta (Homo sapiens) (UniProt Q03181); experiment: qHTS assay to identify small molecule antagonists of the peroxisome proliferator-activated receptor delta (PPARd) signaling pathway (AID 743215; active means well fitted inhibition curve with a large enough effect in the signal ratio in the repeat runs, not every such curve was filed as active; the % refers to the signal ratio;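 further: cells stimulated with agonist L165041 at 300 nM final during compound exposure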; further: potency means the concentration at half of the fitted maximal effect)
Procedure, shortened: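 HEK293H GeneBLAzer PPARd UAS-bla reporter cells; cpd + L165041 300 nM final, 17 h 37 C; LiveBLAzer B/G FRET substrate 2 h RT; fluorescence intensity read-out. Antagonist mode.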

[16] = target: Bile acid receptor (Homo sapiens) (UniProt Q96RI1); experiment: qHTS assay to identify small molecule antagonists of the farnesoid-X-receptor (FXR) signaling pathway (AID 743217; active means well fitted inhibition curve with a large enough effect in the signal ratio in the repeat runs, not every such curve was filed as active; the % refers to the signal ratio; further: potency means the concentration at half of the fitted maximal effect)
Procedure, shortened: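 Read-out: beta-lactamase FRET fluorescence (LiveBLAzer B/G substrate, 2 h, room temperature) in GeneBLAzer FXR-UAS-bla HEK 293T cells. Compounds were co-dosed with 50 uM chenodeoxycholic acid (final) and incubated 16 h at 37 °C.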

[17] = target: Bile acid receptor (Homo sapiens) (UniProt Q96RI1); experiment: qHTS assay to identify small molecule agonists of the farnesoid-X-receptor (FXR) signaling pathway (AID 743220; active means well fitted activation curve with a large enough effect in the signal ratio in the repeat runs, not every such curve was filed as active; the % refers to the signal ratio)
Procedure, shortened: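 FXR-UAS-bla HEK 293T cells carrying a UAS-driven beta-lactamase reporter were plated for 5 h at 37C/5% CO2, then exposed to DMSO-dissolved Tox21 10K compounds for 16 h at 37C. A LiveBLAzer B/G FRET substrate was loaded for 2 h at room temperature before fluorescence reading.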

[18] = target: Vitamin D3 receptor (Homo sapiens) (UniProt P11473); experiment: qHTS assay to identify small molecule agonists of the vitamin D receptor (VDR) signaling pathway (AID 743222; calls by dose curve)
Procedure, shortened: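 Beta-lactamase reporter readout (LiveBLAzer B/G FRET, 2 h RT) in VDR-bla cells after 16 h compound treatment at 37C, 5% CO2; cells pre-incubated 4 h before pin transfer of DMSO solutions.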

[19] = target: Peroxisome proliferator-activated receptor gamma (Homo sapiens) (UniProt P37231); experiment: qHTS assay to identify small molecule antagonists of the peroxisome proliferator-activated receptor gamma (PPARg) signaling pathway (AID 743191; calls by dose curve; further: potency means the concentration at half of the fitted maximal effect; nearly all actives have a fitted effect of over 30% in size)
Procedure, shortened: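 GeneBLAzer PPARg UAS-bla HEK293H cells carrying a UAS-driven beta-lactamase reporter were plated at 3000 cells/well, preincubated 5 h at 37C, then given compound for 17 h at 37C; LiveBLAzer B/G FRET substrate was read after 1 h at room temperature.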

[20] = qHTS assay for small molecule activators of the heat shock response signaling pathway (AID 743210; active means well fitted activation curve with a large enough effect in the signal ratio in the repeat runs, with a control signal flat, not every such curve was filed as active; the % refers to the signal ratio; further: series mostly up to about 63 µM)
Procedure, shortened: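 Heat shock element–beta-lactamase HeLa reporter cells; qHTS with compounds for 5 h at 37 C; detection by FRET substrate fluorescence after 2.5 h at RT.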

Measured: Potency

Peroxisome proliferator-activated receptor delta (Homo sapiens), sequence (Q03181 whole entry, looked up): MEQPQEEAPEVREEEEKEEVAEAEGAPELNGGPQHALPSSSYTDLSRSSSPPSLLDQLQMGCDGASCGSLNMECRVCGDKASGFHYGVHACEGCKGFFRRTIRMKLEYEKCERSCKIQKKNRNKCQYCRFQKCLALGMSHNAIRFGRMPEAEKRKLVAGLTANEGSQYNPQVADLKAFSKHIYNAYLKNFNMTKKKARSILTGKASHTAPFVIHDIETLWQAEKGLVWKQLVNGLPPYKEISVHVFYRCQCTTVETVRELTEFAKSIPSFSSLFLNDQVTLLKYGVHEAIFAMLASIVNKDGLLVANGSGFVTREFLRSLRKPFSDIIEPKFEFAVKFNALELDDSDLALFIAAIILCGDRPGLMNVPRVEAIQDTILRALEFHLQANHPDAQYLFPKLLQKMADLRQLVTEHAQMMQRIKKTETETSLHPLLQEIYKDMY
Peroxisome proliferator-activated receptor gamma (Homo sapiens), sequence (P37231 whole entry, looked up): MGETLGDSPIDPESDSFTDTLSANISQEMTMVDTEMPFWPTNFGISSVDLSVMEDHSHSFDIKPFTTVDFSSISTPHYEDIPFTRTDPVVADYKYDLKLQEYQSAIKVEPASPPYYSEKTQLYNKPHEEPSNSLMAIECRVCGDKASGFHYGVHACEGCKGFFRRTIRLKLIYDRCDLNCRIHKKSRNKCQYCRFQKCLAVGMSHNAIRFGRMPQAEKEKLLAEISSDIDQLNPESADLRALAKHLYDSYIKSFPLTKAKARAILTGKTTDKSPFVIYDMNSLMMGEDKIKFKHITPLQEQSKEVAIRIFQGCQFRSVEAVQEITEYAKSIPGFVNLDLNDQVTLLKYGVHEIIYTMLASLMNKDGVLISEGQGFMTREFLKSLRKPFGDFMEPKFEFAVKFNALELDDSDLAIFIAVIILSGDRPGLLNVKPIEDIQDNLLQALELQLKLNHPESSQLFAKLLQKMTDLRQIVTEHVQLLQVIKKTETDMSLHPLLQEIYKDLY
Vitamin D3 receptor (Homo sapiens), sequence (P11473 whole entry, looked up): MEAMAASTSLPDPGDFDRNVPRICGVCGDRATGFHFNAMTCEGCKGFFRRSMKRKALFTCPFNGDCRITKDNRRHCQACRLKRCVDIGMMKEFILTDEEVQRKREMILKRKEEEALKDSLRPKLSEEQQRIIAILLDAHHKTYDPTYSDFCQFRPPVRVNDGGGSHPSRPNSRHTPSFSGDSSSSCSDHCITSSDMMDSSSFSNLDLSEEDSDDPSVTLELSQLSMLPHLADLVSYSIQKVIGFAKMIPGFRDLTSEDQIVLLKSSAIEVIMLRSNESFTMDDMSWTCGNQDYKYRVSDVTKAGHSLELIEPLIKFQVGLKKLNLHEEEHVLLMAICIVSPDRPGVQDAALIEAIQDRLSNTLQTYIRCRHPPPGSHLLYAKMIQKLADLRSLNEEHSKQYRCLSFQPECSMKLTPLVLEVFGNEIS
Bile acid receptor (Homo sapiens), sequence (Q96RI1 whole entry, looked up): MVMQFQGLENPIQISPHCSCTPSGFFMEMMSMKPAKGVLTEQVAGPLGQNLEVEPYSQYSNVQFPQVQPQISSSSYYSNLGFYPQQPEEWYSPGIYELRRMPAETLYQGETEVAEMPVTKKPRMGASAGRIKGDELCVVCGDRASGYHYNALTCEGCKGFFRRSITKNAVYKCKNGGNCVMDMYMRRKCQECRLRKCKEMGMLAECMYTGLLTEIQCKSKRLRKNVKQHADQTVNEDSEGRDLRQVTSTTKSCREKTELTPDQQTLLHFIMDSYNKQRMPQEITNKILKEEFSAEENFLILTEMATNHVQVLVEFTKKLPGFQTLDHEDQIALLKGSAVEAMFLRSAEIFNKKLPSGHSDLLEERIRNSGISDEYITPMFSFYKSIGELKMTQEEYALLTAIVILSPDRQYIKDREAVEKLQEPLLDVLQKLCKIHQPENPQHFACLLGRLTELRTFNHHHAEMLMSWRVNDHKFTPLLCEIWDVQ
Aryl hydrocarbon receptor (Homo sapiens), sequence (P35869 whole entry, looked up): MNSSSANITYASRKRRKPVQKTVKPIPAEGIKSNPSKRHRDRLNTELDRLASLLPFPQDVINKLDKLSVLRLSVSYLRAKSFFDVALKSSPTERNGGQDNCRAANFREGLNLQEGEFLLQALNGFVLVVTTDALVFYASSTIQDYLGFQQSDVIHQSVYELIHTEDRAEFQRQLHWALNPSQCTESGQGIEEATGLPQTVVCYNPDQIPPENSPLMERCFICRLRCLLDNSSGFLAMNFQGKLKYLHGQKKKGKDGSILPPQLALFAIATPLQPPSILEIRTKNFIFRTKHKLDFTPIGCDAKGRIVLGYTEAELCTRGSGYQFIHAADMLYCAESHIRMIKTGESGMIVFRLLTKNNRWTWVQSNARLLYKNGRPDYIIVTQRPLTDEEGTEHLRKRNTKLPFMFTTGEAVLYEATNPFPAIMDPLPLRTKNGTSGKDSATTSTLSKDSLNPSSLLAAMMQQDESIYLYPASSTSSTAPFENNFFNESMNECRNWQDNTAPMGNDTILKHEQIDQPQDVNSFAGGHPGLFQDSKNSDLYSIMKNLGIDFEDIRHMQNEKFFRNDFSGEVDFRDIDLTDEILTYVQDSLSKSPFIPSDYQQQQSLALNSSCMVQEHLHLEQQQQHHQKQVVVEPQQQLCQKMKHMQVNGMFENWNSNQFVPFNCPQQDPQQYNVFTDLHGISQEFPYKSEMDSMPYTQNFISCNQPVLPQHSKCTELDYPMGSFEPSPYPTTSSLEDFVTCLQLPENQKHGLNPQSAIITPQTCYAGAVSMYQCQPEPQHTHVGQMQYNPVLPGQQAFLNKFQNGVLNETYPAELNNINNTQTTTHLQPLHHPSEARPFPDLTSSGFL

CS(=O)(=O)CCNCc1ccc(-c2ccc3ncnc(Nc4ccc(OCc5cccc(F)c5)c(Cl)c4)c3c2)o1
active: [4] 15 µM | [5] 26.6 µM | [6] 26.6 µM | [7] 9.44 µM | [8] 21.1 µM | [9] 10.6 µM | [10] 26.6 µM
inactive: [1] | [2] | [3]

NNc1nc(-c2ccc([N+](=O)[O-])cc2)cs1
inactive: [3] | [10] | [12]
active: [1] 30.6 µM | [2] 9.69 µM | [4] 24.5 µM | [11] 9.69 µM

O=Cc1cc(O)ccc1Br
not listed: [4] | [6] | [7] | [11] | [12] | [19] | [20]
inactive: all other assays above

CN(C)c1ccc(SC#N)cc1
inactive: [1] | [2] | [3] | [13] | [6] | [7] | [8] | [16] | [9] | [18]

CCc1cc(Cc2cc(CC)c(N)c(CC)c2)cc(CC)c1N
active: [2] 2.73 µM | [19] 38.9 µM | [5] 54.5 µM | [7] 54.9 µM | [8] 54.9 µM | [9] 43.6 µM
inactive: [1] | [3] | [17] | [10] | [12]

CCN1/C(=C/C=C/c2sc3ccccc3[n+]2CC)Sc2ccccc21
active: [1] 5.96 µM | [2] 2.66 µM | [3] 6.68 µM | [4] 14.6 µM | [11] 1.16 µM | [5] 13 µM | [6] 13 µM | [7] 14.6 µM
inactive: [17]

CCCCCCCCCCCCCCCS(=O)(=O)Oc1ccccc1
inactive: [1] | [2] | [3] | [13] | [4] | [5] | [7] | [8] | [9] | [17] | [18]

CN1CCN(CCC(=O)N2c3ccccc3Sc3ccc(C(F)(F)F)cc32)CC1
active: [3] 18.8 µM | [4] 33.5 µM | [5] 29.8 µM | [7] 11.9 µM | [8] 16.8 µM | [15] 29.8 µM | [9] 21.1 µM | [10] 33.5 µM
inactive: [1] | [2] | [13] | [20] | [14] | [17] | [18]

CCCCC(CC)COP(=O)(O)OCC(CC)CCCC (stereo not given)
active: [5] 61.1 µM | [6] 49.1 µM and 43.6 µM | [7] 55 µM | [9] 55 µM and 43.6 µM
inactive: [1] | [2] | [3] | [4] | [8] | [17] | [12]

COc1ccc(-c2ccc3cc(C(=O)O)ccc3c2)cc1C12CC3CC(CC(C3)C1)C2
active: [4] 23.7 µM | [5] 23.7 µM | [9] 7.5 µM
inactive: [1] | [2] | [3] | [13] | [12]

CCCCCCCCCCCCCCCC[N+](C)(C)CCN(Cc1ccc(OC)cc1)c1ncccn1
inactive: [1] | [2] | [3] | [13] | [15] | [17]
active: [4] 26.6 µM | [7] 13.3 µM | [9] 29.8 µM | [10] 26.6 µM

C=CC(=O)OCCn1c(=O)n(CCOC(=O)C=C)c(=O)n(CCOC(=O)C=C)c1=O
active: [1] 13.7 µM | [3] 38.6 µM | [4] 13.8 µM | [5] 54.5 µM | [6] 13.8 µM | [7] 19.5 µM | [8] 19.5 µM | [15] 13.8 µM | [9] 24.5 µM | [10] 34.7 µM
inactive: [2]

Cc1ccc(-n2nc(C(C)(C)C)cc2NC(=O)Nc2ccc(OCCN3CCOCC3)c3ccccc23)cc1
active: [2] 15 µM | [16] 16.8 µM
inactive: [1] | [3] | [4] | [11] | [5] | [20] | [17]

Clc1ccc2n[nH]nc2c1
not listed: [11] | [12] | [13] | [14] | [16] | [17] | [19] | [20]
inactive: all other assays above

Cc1c(C)c2c(c(C)c1OC(=O)CCC(=O)O)CC[C@@](C)(CCC[C@H](C)CCC[C@H](C)CCCC(C)C)O2
not listed: [10] | [11] | [12] | [13] | [16] | [18] | [19]
inactive: all other assays above

CC/C(=C(\c1ccc(O)cc1)c1ccc(OCCN(C)C)cc1)c1ccccc1
inactive: [2]
active: [1] 48.7 µM | [3] 54.6 µM | [4] 17.4 µM | [5] 15.4 µM | [6] 27.6 µM | [7] 11 µM | [8] 21.9 µM | [9] 15.5 µM | [10] 24.6 µM
